Experimental data: the supplement of paper PMC3545927
The other results are listed elsewhere or left out. No count for the full screen is at hand.

Biological target: furin, P09958
Test: furin cleavage Z-score vs untreated control; higher = more cleavage, active = 3.5 or more, inactive = 1 or less, 8 variable residues between constant flanks
Summary of the method: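 Cleavage by purified furin was measured on 8-mer peptides fused to a cDNA oligonucleotide and held on magnetic beads by their N-terminus. Reactions (0.01 ml, 1:10 enzyme:substrate) ran 7.5, 15 or 30 min in 50 mM HEPES pH 7.5 with CaCl2 and NaCl. Released DNA was adapter-tagged by PCR and sequenced, with read counts giving abundance. Log counts versus furin-free reactions were lowess-adjusted and scaled by median absolute deviation to give the cleavage Z-score.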

Chain of furin, P09958 (P09958 whole entry): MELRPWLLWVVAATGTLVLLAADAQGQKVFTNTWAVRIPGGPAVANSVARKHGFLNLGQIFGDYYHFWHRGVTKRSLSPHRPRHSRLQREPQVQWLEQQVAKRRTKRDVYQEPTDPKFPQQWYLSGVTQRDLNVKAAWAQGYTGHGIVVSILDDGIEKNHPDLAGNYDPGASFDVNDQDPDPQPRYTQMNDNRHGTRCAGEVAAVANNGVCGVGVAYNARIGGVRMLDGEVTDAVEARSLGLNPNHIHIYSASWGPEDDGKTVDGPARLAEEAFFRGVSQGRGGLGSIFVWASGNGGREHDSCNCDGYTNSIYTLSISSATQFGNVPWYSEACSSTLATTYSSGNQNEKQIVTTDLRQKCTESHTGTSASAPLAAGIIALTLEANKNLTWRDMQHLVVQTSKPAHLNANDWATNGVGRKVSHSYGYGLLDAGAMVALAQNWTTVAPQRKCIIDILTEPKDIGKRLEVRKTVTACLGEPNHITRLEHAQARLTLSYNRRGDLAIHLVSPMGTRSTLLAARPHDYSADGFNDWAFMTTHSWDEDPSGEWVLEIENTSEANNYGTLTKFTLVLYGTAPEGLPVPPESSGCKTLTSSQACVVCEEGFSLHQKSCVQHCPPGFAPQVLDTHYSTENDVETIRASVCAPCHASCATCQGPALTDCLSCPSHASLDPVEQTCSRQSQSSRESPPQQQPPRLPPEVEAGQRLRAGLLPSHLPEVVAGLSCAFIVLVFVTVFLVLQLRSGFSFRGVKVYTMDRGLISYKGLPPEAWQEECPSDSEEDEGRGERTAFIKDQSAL

## CAFVLNNTRPAGNASASA [HC429]
7.5 min
  furin cleavage Z-score: -0.02 (inactive)
15 min
  furin cleavage Z-score: 0.46 (inactive)
30 min
  furin cleavage Z-score: -0.424 (inactive)

## CARARRLRREAGNASASA [FS-288]
7.5 min
  furin cleavage Z-score: 12.9 (active)
15 min
  furin cleavage Z-score: 12.3 (active)
30 min
  furin cleavage Z-score: 9.18 (active)

## CARRLREAVQAGNASASA [FS-2071]
7.5 min
  furin cleavage Z-score: 0.989 (inactive)
15 min
  furin cleavage Z-score: -0.0587 (inactive)
30 min
  furin cleavage Z-score: 2.28

## CARRLRARREAGNASASA [FS-291]
7.5 min
  furin cleavage Z-score: 9.55 (active)
15 min
  furin cleavage Z-score: 8.95 (active)
30 min
  furin cleavage Z-score: 6.29 (active)

## CARARRRSAEAGNASASA [FS-2889]
7.5 min
  furin cleavage Z-score: 2.93
15 min
  furin cleavage Z-score: 2.98
30 min
  furin cleavage Z-score: 4.07 (active)

## CARARRSMDEAGNASASA [FS-2203]
7.5 min
  furin cleavage Z-score: 10.2 (active)
15 min
  furin cleavage Z-score: 11.1 (active)
30 min
  furin cleavage Z-score: 8.05 (active)

## CARARRRTPTAGNASASA [FS-1995]
7.5 min
  furin cleavage Z-score: 0.355 (inactive)
15 min
  furin cleavage Z-score: 2.75
30 min
  furin cleavage Z-score: 0.804 (inactive)

## CARARKLADEAGNASASA [FS-2887]
7.5 min
  furin cleavage Z-score: 0.23 (inactive)
15 min
  furin cleavage Z-score: -0.74 (inactive)
30 min
  furin cleavage Z-score: -2.19 (inactive)

## CAVTKYIMTCAGNASASA [HC981]
7.5 min
  furin cleavage Z-score: -0.549 (inactive)
15 min
  furin cleavage Z-score: -0.794 (inactive)
30 min
  furin cleavage Z-score: 0.2 (inactive)

## CAEVPCHHPSAGNASASA [HC2375]
7.5 min
  furin cleavage Z-score: 0.748 (inactive)
15 min
  furin cleavage Z-score: 1.23
30 min
  furin cleavage Z-score: 0.223 (inactive)

## CAAPNYTFALAGNASASA [HC1198]
7.5 min
  furin cleavage Z-score: -1.92 (inactive)
15 min
  furin cleavage Z-score: -0.299 (inactive)
30 min
  furin cleavage Z-score: -0.368 (inactive)

## CAGDPPQPEYAGNASASA [HC1546]
7.5 min
  furin cleavage Z-score: -0.406 (inactive)
15 min
  furin cleavage Z-score: -0.628 (inactive)
30 min
  furin cleavage Z-score: 0.347 (inactive)

## CARVRRAATPAGNASASA [FS-2621]
7.5 min
  furin cleavage Z-score: 11.8 (active)
15 min
  furin cleavage Z-score: 12.6 (active)
30 min
  furin cleavage Z-score: 10.3 (active)

## CARVRKDGGGAGNASASA [FS-2842]
7.5 min
  furin cleavage Z-score: -0.741 (inactive)
15 min
  furin cleavage Z-score: 1.03
30 min
  furin cleavage Z-score: -1.03 (inactive)

## CASVSHARPRAGNASASA [HC1652]
7.5 min
  furin cleavage Z-score: 0.173 (inactive)
15 min
  furin cleavage Z-score: -1.3 (inactive)
30 min
  furin cleavage Z-score: -0.282 (inactive)

## CARVRRQIHAAGNASASA [FS-2319]
7.5 min
  furin cleavage Z-score: 8.32 (active)
15 min
  furin cleavage Z-score: 8.68 (active)
30 min
  furin cleavage Z-score: 7.57 (active)

## CARVRRLFCRAGNASASA [FS-2245]
7.5 min
  furin cleavage Z-score: 0.941 (inactive)
15 min
  furin cleavage Z-score: 1.51
30 min
  furin cleavage Z-score: 0.361 (inactive)

## CARVRRAIPRAGNASASA [FS-3123]
7.5 min
  furin cleavage Z-score: 5.13 (active)
15 min
  furin cleavage Z-score: 4.64 (active)
30 min
  furin cleavage Z-score: 6.32 (active)

## CARVRRAGQGAGNASASA [FS-2106]
7.5 min
  furin cleavage Z-score: 3.76 (active)
15 min
  furin cleavage Z-score: 5.43 (active)
30 min
  furin cleavage Z-score: 4.94 (active)

## CARCWVAMTPAGNASASA [HC279]
7.5 min
  furin cleavage Z-score: -1.59 (inactive)
15 min
  furin cleavage Z-score: 1.01
30 min
  furin cleavage Z-score: -0.0231 (inactive)

## CAMEEFSQHLAGNASASA [HC6]
7.5 min
  furin cleavage Z-score: -0.132 (inactive)
15 min
  furin cleavage Z-score: -1.04 (inactive)
30 min
  furin cleavage Z-score: -0.188 (inactive)

## CAADTVDGAGAGNASASA [CS9]
7.5 min
  furin cleavage Z-score: 0.142 (inactive)
15 min
  furin cleavage Z-score: -1.09 (inactive)
30 min
  furin cleavage Z-score: -0.572 (inactive)

## CADEECSQHLAGNASASA [HC1671]
7.5 min
  furin cleavage Z-score: 0.117 (inactive)
15 min
  furin cleavage Z-score: 0.56 (inactive)
30 min
  furin cleavage Z-score: -0.0902 (inactive)

## CAEAVTSTWVAGNASASA [HC2163]
7.5 min
  furin cleavage Z-score: 1.01
15 min
  furin cleavage Z-score: -0.993 (inactive)
30 min
  furin cleavage Z-score: -0.235 (inactive)

## CAYTPCSGSWAGNASASA [HC1829]
7.5 min
  furin cleavage Z-score: -0.863 (inactive)
15 min
  furin cleavage Z-score: -0.615 (inactive)
30 min
  furin cleavage Z-score: -0.179 (inactive)

## CAEVHTSTWVAGNASASA [HC2195]
7.5 min
  furin cleavage Z-score: 0.614 (inactive)
15 min
  furin cleavage Z-score: -0.225 (inactive)
30 min
  furin cleavage Z-score: 1.53

## CARVRREDTPAGNASASA [FS-3125]
7.5 min
  furin cleavage Z-score: 7.61 (active)
15 min
  furin cleavage Z-score: 7.5 (active)
30 min
  furin cleavage Z-score: 6.22 (active)

## CARFKRWKAEAGNASASA [FS-1853]
7.5 min
  furin cleavage Z-score: 3.27
15 min
  furin cleavage Z-score: 4.72 (active)
30 min
  furin cleavage Z-score: 6.24 (active)

## CADPSHITAEAGNASASA [HC1249]
7.5 min
  furin cleavage Z-score: -0.448 (inactive)
15 min
  furin cleavage Z-score: -0.687 (inactive)
30 min
  furin cleavage Z-score: -1.36 (inactive)

## CARPDRSSQGAGNASASA [FS-3016]
7.5 min
  furin cleavage Z-score: -1.72 (inactive)
15 min
  furin cleavage Z-score: -1.8 (inactive)
30 min
  furin cleavage Z-score: -1.46 (inactive)

## CAAGRRSEAEAGNASASA [FS-1877]
7.5 min
  furin cleavage Z-score: -2 (inactive)
15 min
  furin cleavage Z-score: -1.75 (inactive)
30 min
  furin cleavage Z-score: -0.59 (inactive)

## CAAFKIMSGEAGNASASA [HC1093]
7.5 min
  furin cleavage Z-score: -0.371 (inactive)
15 min
  furin cleavage Z-score: -0.656 (inactive)
30 min
  furin cleavage Z-score: -1.3 (inactive)

## CARWGRSAQGAGNASASA [FS-3130]
7.5 min
  furin cleavage Z-score: 4.05 (active)
15 min
  furin cleavage Z-score: 4 (active)
30 min
  furin cleavage Z-score: 4.18 (active)

## CARFKKFATEAGNASASA [FS-1700]
7.5 min
  furin cleavage Z-score: 0.401 (inactive)
15 min
  furin cleavage Z-score: 0.983 (inactive)
30 min
  furin cleavage Z-score: -0.463 (inactive)

## CARVRRSTAEAGNASASA [FS-2388]
7.5 min
  furin cleavage Z-score: 12.5 (active)
15 min
  furin cleavage Z-score: 12.2 (active)
30 min
  furin cleavage Z-score: 8.54 (active)

## CARPPRPAQGAGNASASA [FS-2057]
7.5 min
  furin cleavage Z-score: -0.496 (inactive)
15 min
  furin cleavage Z-score: -0.739 (inactive)
30 min
  furin cleavage Z-score: -0.973 (inactive)
